Screening data as filed in PubChem.
Jurkat NFkB inh: inhibitors of the PMA/ionomycin-induced NF-kB reporter in Jurkat cells; PMA/ionomycin-induced NF-kB luciferase reporter, luminescence; inhibition, % at 4 µM; actives 0.53% (n = 330,000); AID 435003; in the data active = inhibition above about 50%
aSyn UTR inh: 5' untranslated region of α-synuclein, MLPCN primary screen. alpha-synuclein 5'UTR reporter, inhibitor activity. inhibition, % (tested at 7.5 µM). actives 0.82% (n = 300,000). AID 1813; in the data active = inhibition above about 60%;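 also: H4 neuroglioblastoma cells stably carrying SNCA 5'UTR luciferase fusion; 0% = DMSO wells and 100% = positive control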
697 NFkB inh: lowers PMA/ionomycin-induced NF-kB signal in 697 B cells; actives 0.33% (n = 330,000); inhibition, % at 4 µM; 697 B-cell NF-kB luciferase reporter, 16 h; in the data active = inhibition above about 35%
KLF5 inh: suppresses KLF5 promoter-driven expression | DLD-1 KLF5 promoter-luciferase reporter, luminescence | inhibition, % at 5 µM | AID 1700 | actives 0.23% (n = 290,000);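 active = inhibition above a per-plate limit of that plate's mean compound inhibition plus 3 SD, cut at about 60% in these data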;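 also: 0% = DMSO wells and 100% = LY294002 at 200 µM; higher means less KLF5 promoter-driven luciferase light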
TMEM16A inh: inhibitors of mouse TMEM16A calcium-activated chloride channel; Q8BHY3; HEK293 TMEM16A/YFP iodide influx fluorescence, ionomycin; normalized B-score (activity score, 25-100; higher = stronger inhibition) at 10 µM; actives 1.2% (n = 310,000);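 active = ratio plate-corrected score three or more library SD toward inhibition, starting fluorescence score within five deviations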;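 also: score derived from kinetic fluorescence span divided by baseline fluorescence per well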
TMEM16A act: activators or potentiators of mouse TMEM16A chloride channel; Q8BHY3; HEK293 TMEM16A/YFP-H148Q/I152L, iodide quench fluorescence; active compounds read low; B-score at 10 µM; actives 0.3% (n = 340,000);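 active = fluorescence-ratio B-score plate-corrected deviation score at least 3 library SD below zero, with starting fluorescence score within 5 deviations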;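 also: channel opened by trigger with iodide after compound preincubation; score built on the fluorescence ratio of max minus min over baseline; more negative score means more quench and so TMEM16A activation or potentiation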
TMEM16A reconf: TMEM16A (mouse) chloride channel inhibition, re-confirmation. shares compounds with TMEM16A inh. inhibition, % at 10 µM. AID 652189. actives 39% (n = 2,300). HEK293 TMEM16A/YFP-H148Q, iodide quench fluorescence; ionomycin added to raise cell calcium;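 active = mean duplicate percent inhibition, scaled so buffer wells are 0 and the reference blocker 100, over three buffer SD above buffer mean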
HEK293 Ca mobil: calcium mobilization counter-screen hit for TMEM16A inhibitor series; calcium response (% of ionomycin), % at 10 µM; TMEM16A/YFP HEK293, Fluo4 calcium mobilization; shares compounds with TMEM16A inh; actives 2% (n = 2,300); AID 652231;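 active = duplicate-averaged calcium signal over 20% of the ionomycin maximum, relative to buffer baseline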;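 also: each well's signal is peak minus trough fluorescence divided by its pre-addition baseline; 0% = buffer wells and 100% = ionomycin wells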
YFP-HEK293 quench: acts in parental YFP-HEK293 cells lacking TMEM16A, counter-screen; AID 652233; YFP ratio F(max-min)/F0 at 10 µM; shares compounds with TMEM16A inh; iodide YFP quench, ionomycin; 2,300 tested, under 10 active;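 active = yellow fluorescent protein signal ratio exceeding the buffer control mean by over 5 SD of those controls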;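 also: ratio is mean of duplicate wells from kinetic YFP trace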
ClC-1 inh: rat ClC-1 inhibition, TMEM16A specificity screen. CHO ClC-1-YFP, iodide influx fluorescence quench; iodide control reads 0, buffer control 100. 2,300 tested, under 10 active. ratio percent, % at 10 µM. AID 652236. shares compounds with TMEM16A inh;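 active = duplicate-mean ratio percent above the mean of iodide-only control wells, which defines zero, plus 5 of their SD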;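 also: higher percent means stronger block of ClC-1 iodide influx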
Target sequence (P35524 whole entry, looked up): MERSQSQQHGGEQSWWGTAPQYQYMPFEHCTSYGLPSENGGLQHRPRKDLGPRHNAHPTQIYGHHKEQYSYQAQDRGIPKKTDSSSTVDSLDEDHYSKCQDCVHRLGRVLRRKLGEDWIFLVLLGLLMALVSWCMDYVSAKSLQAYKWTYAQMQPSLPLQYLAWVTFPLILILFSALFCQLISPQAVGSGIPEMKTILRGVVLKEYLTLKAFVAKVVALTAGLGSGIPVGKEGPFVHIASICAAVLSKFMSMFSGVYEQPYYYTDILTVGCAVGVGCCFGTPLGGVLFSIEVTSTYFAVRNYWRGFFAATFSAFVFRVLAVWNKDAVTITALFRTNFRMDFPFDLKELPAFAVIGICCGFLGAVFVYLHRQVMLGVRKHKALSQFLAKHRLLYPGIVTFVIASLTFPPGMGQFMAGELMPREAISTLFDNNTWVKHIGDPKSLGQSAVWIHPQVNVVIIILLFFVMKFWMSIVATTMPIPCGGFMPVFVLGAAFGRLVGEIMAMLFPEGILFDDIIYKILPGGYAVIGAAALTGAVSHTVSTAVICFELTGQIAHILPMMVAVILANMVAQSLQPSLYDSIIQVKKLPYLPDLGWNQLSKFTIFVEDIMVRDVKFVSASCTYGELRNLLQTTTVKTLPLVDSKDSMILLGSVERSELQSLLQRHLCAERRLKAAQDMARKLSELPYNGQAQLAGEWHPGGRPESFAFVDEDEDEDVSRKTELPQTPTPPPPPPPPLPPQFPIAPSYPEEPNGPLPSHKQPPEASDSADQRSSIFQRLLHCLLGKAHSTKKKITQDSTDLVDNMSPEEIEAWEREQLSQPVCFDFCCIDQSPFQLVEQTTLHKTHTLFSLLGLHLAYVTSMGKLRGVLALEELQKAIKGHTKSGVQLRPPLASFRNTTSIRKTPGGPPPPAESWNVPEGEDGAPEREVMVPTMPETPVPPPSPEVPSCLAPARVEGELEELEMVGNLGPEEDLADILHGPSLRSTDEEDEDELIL
Numbers without * were called inactive; i = inactive; u = inconclusive; x = no result given. Hits are enriched below; roughly 2.5% of the tested compounds scored in any of these assays.

SMILES	Jurkat NFkB inh	aSyn UTR inh	697 NFkB inh	KLF5 inh	TMEM16A inh	TMEM16A act	TMEM16A reconf	HEK293 Ca mobil	YFP-HEK293 quench	ClC-1 inh
C=CCNC(=O)c1oc2ccc(S(=O)(=O)N(CC)CC)cc2c1C	-0.7	23.2	-5.4	-5.8	25*	i	i	i	-1.02	-6.0
CC(CNC(=O)CN1C(=O)NC2(CCOc3ccccc32)C1=O)c1ccccc1 (configuration not stated)	-8.3	x	13.9	x	x	i	x	x	x	x
CCC1=NN(C(=O)c2ccccc2O)C(O)(c2ccccc2)C1 (configuration not stated)	11.1	-35.5	-53.3	-12.0	25*	i	i	i	-0.913	-10.0
Cc1nnc2c3ccccc3c(-c3ccc(O)cc3)nn12	-4.8	30.7	23.2	-2.0	25*	i	i	i	-1.19	-6.5
OC[C@H]1O[C@@](CO)(O[C@H]2O[C@H](CO)[C@@H](O)[C@H](O)[C@H]2O)[C@@H](O[C@H]2O[C@H](CO)[C@@H](O)[C@H](O)[C@H]2O)[C@@H]1O	x	x	x	x	x	i	x	x	x	x
COc1ccc(Nc2nc(N3CCCCC3)c3ccccc3n2)cc1	16.1	-13.2	-54.9	-5.4	100*	i	20.0%*	i	-1.29	-29.0
COc1cccc(N2CCN(C(=O)c3cc(-c4ccccc4)nc4c3cnn4C(C)C)CC2)c1	-6.9	x	-0.2	x	x	i	x	x	x	x
COc1cccc(NC(=O)CN(C)C(=O)c2cccc(S(=O)(=O)N3CCN(c4ccc(F)cc4)CC3)c2)c1	4.6	-2.7	2.2	x	100*	i	i	i	-0.977	-2.0
Cc1c(NC(=O)CSc2nnc(C(C)N(C)C)n2-c2ccccc2)c(=O)n(-c2ccccc2)n1C (configuration not stated)	x	x	x	x	x	i	x	x	x	x
COCCCN=Cc1c(-c2ccccc2)[nH]n(-c2nc3ccccc3s2)c1=O	10.5	17.2	18.8	-7.7	i	i	x	x	x	x
CC(C)CN(C(=O)CSc1nc2ccccc2[nH]1)C1CCS(=O)(=O)C1 (configuration not stated)	-15.0	x	-31.8	x	x	i	x	x	x	x
COc1ccc(C(=O)c2sc(Nc3ccccc3)nc2C)cc1	-8.9	-32.0	-14.0	-15.4	i	i	i	i	-0.965	-14.0
CCOc1ccc(N(CC)S(=O)(=O)c2ccc3c(c2)n(C)c(=O)c(=O)n3C)cc1	-3.9	22.5	-3.6	-22.6	100*	i	i	i	-1.19	-6.5
Nc1nc(N)nc(Cc2ccccc2O)n1	4.6	x	0.6	x	x	i	x	x	x	x
CCOc1cc(CNc2ccccc2)cc(Br)c1OCC(=O)NC(C)(C)C	-12.2	u	-8.7	-14.3	25*	i	i	i	-0.886	-4.0
